Compound activity deposited in PubChem by National Center for Advancing Translational Sciences (NCATS).
HT1080NT lethal = qHTS for induction of synthetic lethality in tumor cells producing 2HG: qHTS for the HT-1080-NT fibrosarcoma cell line; AID 686970, 2013; hit rate 1.6% among 360,000; HT-1080-NT fibrosarcoma viability, CellTiter-Glo ATP luminescence, 48 h; Potency, µM (series often up to 46.1 µM), hits mostly cytotoxic;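 also: NT is the 2HG producing partner of a matched IDH1 knockdown line; nearly all actives have a fitted effect of over 55% in size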
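Compounds were tested in concentration-response format on HT-1080-NT cells for 48 hours at 37 degrees C. Cell viability came from CellTiter-Glo luminescence; curves were classified by r2, response magnitude and activity.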
TDP1 cell CPT = qHTS for Inhibitors of human tyrosyl-DNA phosphodiesterase 1 (TDP1): qHTS in cells in presence of CPT; chicken DT40 Tdp1-/-;hTDP1 cells + 20 nM CPT, ATP luminescence, 48 h; hit rate 12% among 420,000; Potency, µM (top dose mostly 46.2 µM), most hits filed as inhibitors; AID 686979, 2013; also: nearly all actives have a fitted effect of over 55% in size
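Chicken DT40 Tdp1-/- cells stably complemented with human TDP1 were seeded at 400 cells/well in medium containing 20 nM camptothecin, exposed to pin-transferred compounds, and grown at 37 °C for at least 48 hr. Viability was read as ATP luminescence.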
HT1080 IDH1KD tx = qHTS for induction of synthetic lethality in tumor cells producing 2HG: qHTS for the HT-1080-IDH1KD cell line; hit rate 2% among 360,000; AID 686971, 2013; HT-1080 IDH1 knockdown viability, ATP luminescence, 48 h; Potency, µM (doses to about 46.1 µM), most hits filed as cytotoxic
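Viability of IDH1-knockdown HT-1080 fibrosarcoma cells was assessed by CellTiter-Glo after 48 h at 37 °C with titrated compound; concentration-effect curves were classified by fit quality and response size.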
uPA generation = qHTS for Inhibitors of Cell Surface uPA Generation; cell surface uPA generation assay, qHTS; Potency, µM (highest dose often 38.3 µM), most hits filed as inhibitors; hit rate 0.31% among 330,000; AID 540303, 2011; active = well fitted inhibition curve with a large enough effect; inconclusive = small, poorly fitted or top-dose-only effect; inactive = no such curve, though single readings can be large or run the other way; tested in mouse RAW 264.7 cells; also: nearly all actives have a fitted effect of over 55% in size
DT40 TDP1 no CPT = qHTS for Inhibitors of human tyrosyl-DNA phosphodiesterase 1 (TDP1): qHTS in cells in absence of CPT. DT40 Tdp1-/- hTDP1 cells, no CPT, ATP luminescence, 48 h. Potency, µM (top dose mostly 46.2 µM), actives largely listed as inhibitors. hit rate 15% among 420,000; also: nearly all actives have a fitted effect of over 55% in size
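Stably hTDP1-transfected Tdp1-null chicken DT40 cells were treated with library compounds minus camptothecin and grown for at least 48 hr at 37 °C, after which cellular ATP was quantified by luminescence.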
IL-1B inflam inh = qHTS for Inhibitors of Inflammasome Signaling: IL-1-beta AlphaLISA Primary Screen; THP-1 LPS/ATP IL-1B secretion, AlphaLISA, 16 h; stronger effect = lower value; activity change, % at 57.5 µM; hit rate 4.7% among 360,000; in the data active = activity change below about -50%; inconclusive = mostly about -30% to -49%
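THP-1 cells pretreated 1 hr with compounds (up to 57.5 uM final), then stimulated with LPS (250 ng/mL final) plus ATP (1.25 mM final); secreted IL-1B measured by AlphaLISA after 16 hr, decreased signal indicating inhibition.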
Each line names hits and unclear results; the compound was inactive in the other large screens; ! = not active in a repeat. A selection: hits, their analogues and other compounds. The true share with any hit is near 19%. Unless noted, calls follow the shape of the dose curve; as a rule, active = well fitted curve in the direction sought with a large enough effect; inconclusive = small, poorly fitted or top-dose-only effect, or another doubt; inactive = no such curve, though single readings can be large; an effect the other way counts as inactive or inconclusive.

COCC1CCN(C(=O)c2cc(COc3ccccc3SC)on2)C1 (configuration not stated)	TDP1 cell CPT inconclusive
CCOc1ccc(NC(=O)Cn2c(=O)n(Cc3ccccc3)c(=O)c3sc4ccccc4c32)cc1	TDP1 cell CPT 6.5µM, DT40 TDP1 no CPT 9.2µM (no result: HT1080NT lethal, HT1080 IDH1KD tx, uPA generation, IL-1B inflam inh)
CCC(=O)N1CCc2cc(Br)cc(S(=O)(=O)N3CCCC(C(=O)Nc4cccc(Cl)c4C)C3)c21 (configuration not stated)	TDP1 cell CPT 15µM, DT40 TDP1 no CPT 12µM (no result: HT1080NT lethal, HT1080 IDH1KD tx, uPA generation, IL-1B inflam inh)
O=c1[nH]nc(CNc2cccc(C(F)(F)F)c2)c2ccccc12	TDP1 cell CPT 26µM, DT40 TDP1 no CPT 15µM
CC(C)c1ccc(NC2CCCN(C(=O)c3ccsc3)C2)cc1 (configuration not stated)	TDP1 cell CPT 23µM, DT40 TDP1 no CPT 18µM, IL-1B inflam inh inconclusive
COC(=O)c1cc(S(=O)(=O)N2CCN(c3ccc(OC)cc3)CC2)cn1C	none
CCOC(=O)C1(C)CCCN1C(=O)c1ccc(F)c(Cl)c1 (configuration not stated)	TDP1 cell CPT inconclusive, DT40 TDP1 no CPT inconclusive (no result: uPA generation)
CCCCC1=CC2=CC(=O)C(C)(OC(=O)CC)C(=O)C2=CN1CCc1c[nH]c2ccccc12 (configuration not stated)	TDP1 cell CPT inconclusive, DT40 TDP1 no CPT 16µM
O=C(NCc1ccccc1)C(c1cccnc1)N(Cc1ccco1)C(=O)c1ccccn1 (configuration not stated)	none
CCc1c(C)c2cc(Cl)c(O)c(CN3CCCC3)c2oc1=O	none
CCC(C)NC(=O)C(=O)Nc1c2c(nn1-c1ccccc1)CS(=O)(=O)C2 (configuration not stated)	none (no result: HT1080NT lethal, HT1080 IDH1KD tx, uPA generation, IL-1B inflam inh)
COc1ccc(C(=O)/C(=C\c2ccco2)N2C=CC=CC2=C(C#N)C#N)cc1	HT1080NT lethal inconclusive, TDP1 cell CPT 0.651µM, HT1080 IDH1KD tx 2.91µM, DT40 TDP1 no CPT 0.651µM, IL-1B inflam inh -95.9
CC(NC(=O)c1ccco1)c1ccc(-n2ccnc2)cc1 (configuration not stated)	DT40 TDP1 no CPT inconclusive
C=CCNC(=O)/C(C#N)=C\c1cc(Cl)c(OCC)c(OC)c1	HT1080NT lethal inconclusive, TDP1 cell CPT inconclusive, HT1080 IDH1KD tx inconclusive, DT40 TDP1 no CPT inconclusive, IL-1B inflam inh -91
COc1ccc(CCNC(=O)C/C(C)=N/NC(=O)C23CC4CC(CC(C4)C2)C3)cc1OC	TDP1 cell CPT inconclusive, HT1080 IDH1KD tx inconclusive, DT40 TDP1 no CPT 7.3µM
CCCCNC(=O)COC(=O)c1c2c(nc3ccccc13)/C(=C\c1cccs1)CC2	TDP1 cell CPT inconclusive, DT40 TDP1 no CPT inconclusive
CC(=O)C[C@H](O)CC(=O)[C@@H]1OC(=O)CCCCC/C=C/Cc2ccccc21	none
CC(C)CCNC(=O)C(c1ccncc1)N(Cc1cccs1)C(=O)Cn1nnc(-c2ccc(F)cc2)n1 (configuration not stated)	TDP1 cell CPT 9.2µM, DT40 TDP1 no CPT inconclusive
O=C(COc1ccc(Cl)cc1)Nc1nnc(-c2ccc3c(c2)CCCC3)o1	DT40 TDP1 no CPT 5.8µM
CCNC(=S)NNC(=O)c1cc(-c2ccc(OCC)cc2)nc2ccccc12	HT1080NT lethal 3.5µM, TDP1 cell CPT 5µM, HT1080 IDH1KD tx 5µM, DT40 TDP1 no CPT 4.5µM (no result: uPA generation)
C[C@@H](C(=O)NC1CCCC1)N1C(=O)N2CCc3c([nH]c4ccccc34)[C@@]2(C)C1=O	TDP1 cell CPT 20.6µM, DT40 TDP1 no CPT inconclusive
CCOC(=O)c1c(NC(=O)C2COc3ccccc3O2)sc2c1CCN(Cc1ccccc1)C2 (configuration not stated)	TDP1 cell CPT 23.1µM
CC(C)(C)n1nnnc1C(c1ccccc1)N1CCN(C/C=C/c2ccccc2)CC1 (configuration not stated)	TDP1 cell CPT inconclusive, DT40 TDP1 no CPT inconclusive (no result: uPA generation)
CCCCc1ccc(-n2nc3cc(C)c(NC(=O)c4ccc(C#N)cc4F)cc3n2)cc1	none (no result: HT1080NT lethal, HT1080 IDH1KD tx, uPA generation, IL-1B inflam inh)
COc1cc(C2c3c(-c4cc(Cl)c(C)cc4O)n[nH]c3C(=O)N2Cc2cccnc2)ccc1O (configuration not stated)	DT40 TDP1 no CPT inconclusive, IL-1B inflam inh -59
CC(C)C[C@@H](C(=O)N[C@@H](C(=O)O)c1ccccc1)N1C(=O)N2CCc3c([nH]c4ccccc34)[C@@]2(C)C1=O	none
CCn1c(=O)c2sccc2n(Cc2ccc(C)cc2)c1=O	none
Cc1ccc(Nc2nc(N)nc(N)c2N=O)cc1Cl	TDP1 cell CPT 10µM, DT40 TDP1 no CPT 13µM (no result: uPA generation, IL-1B inflam inh)
COc1ccc(OC)c(N2CC(O)(c3ccccc3)[N+]3=C2SCCC3)c1 (configuration not stated)	TDP1 cell CPT inconclusive, DT40 TDP1 no CPT inconclusive, IL-1B inflam inh -51
O=C(CCCN1C(=O)c2cccc3cccc(c23)C1=O)N1CCN(c2ccccn2)CC1	TDP1 cell CPT inconclusive, DT40 TDP1 no CPT inconclusive
CCOC(=O)Cc1c(C)nc2c(-c3ccc(OC)cc3)c(C)nn2c1C	HT1080NT lethal inconclusive, TDP1 cell CPT inconclusive, HT1080 IDH1KD tx inconclusive, DT40 TDP1 no CPT 23µM
Cc1cc(C)c(S(=O)(=O)N2CCN(C(=O)CCn3nc(C)c(C)c3C)CC2)c(C)c1	DT40 TDP1 no CPT 15µM, IL-1B inflam inh -84
CC(=O)[C@]1(O)CCC2C3CC(C)C4=CC(=O)C=CC4(C)[C@@]3(F)C(O)C[C@]21C (some centres not stated)	none (no result: HT1080NT lethal, HT1080 IDH1KD tx, uPA generation, IL-1B inflam inh)
OC[C@@H]1CN(Cc2ccc(Cl)cc2)C[C@H](n2cnc3c(NC4CC4)ncnc32)O1	HT1080NT lethal inconclusive, TDP1 cell CPT inconclusive (no result: uPA generation)
CCc1nnc(N/N=C/c2ccc(N3CCC(C)CC3)c([N+](=O)[O-])c2)n1N	HT1080NT lethal inconclusive, TDP1 cell CPT inconclusive, HT1080 IDH1KD tx 32.6µM, DT40 TDP1 no CPT inconclusive
Cc1ccc(S(=O)(=O)NCCC(=O)Nc2ccc(Cl)c(Cl)c2)cc1	TDP1 cell CPT inconclusive, HT1080 IDH1KD tx inconclusive, DT40 TDP1 no CPT 16µM
O=C(c1ccncc1)N1CCC2(CCCN(c3ccncc3)C2)CC1	none (no result: HT1080NT lethal, HT1080 IDH1KD tx, uPA generation, IL-1B inflam inh)
O=C(NNC(=O)c1cc2cc3ccccc3nc2s1)c1cccc(C(F)(F)F)c1	none
CCN1CCN(C(=O)NC(C(=O)NC2C(=O)N3C2SC(C)(C)C3C(=O)O)c2ccccc2)C(=O)C1=O (configuration not stated)	none (no result: HT1080NT lethal, HT1080 IDH1KD tx, uPA generation, IL-1B inflam inh)
CCOc1cc(S(=O)(=O)NCc2ccncc2)ccc1Cl	HT1080NT lethal inconclusive, TDP1 cell CPT 0.52µM, HT1080 IDH1KD tx inconclusive, DT40 TDP1 no CPT 0.58µM
COCCCNc1nc2c(c(=O)[nH]c(=O)n2C)n1CC(O)COc1ccc(Cl)cc1 (configuration not stated)	none (no result: HT1080NT lethal, HT1080 IDH1KD tx, uPA generation, IL-1B inflam inh)
